Test results taken from PubChem BioAssay.
Calls of active or inactive are those of the source. Unless noted, no stated cut-off is given here; in the data, active means inhibition above about 30%; inactive means the rest.

Experiment: MRP1 drug-resistance reversers in H69AR cells – cell-based, doxorubicin co-treatment, pilot screen (AID 601)
Settings: H69AR cells, CellTiter-Glo, 72 h; compound alone cytotoxicity; at 10 µM
Compound Cn1c(=O)c2ncn(CC(=O)NCCOc3ccc(C(C)(C)C)cc3)c2n(C)c1=O has a viability of 76.2%.
In the case of COc1ccc(-c2cc(C(=O)NCc3ccc(Cl)cc3)no2)cc1OC, the viability is reported as 100%.
For CCOC(=O)c1ccc(NC(=O)CCNc2c(N3CCCC3)c(=O)c2=O)cc1, the viability was 98.3%.
With CCOC(=O)CSc1nnc(CCc2nc3ccccc3[nH]2)n1C the viability was 102%.
CCOc1ccc(-c2nnn(CCC(=O)O)n2)cc1OC showed a viability of 102%.
In the case of CCCCNC(=O)CN(C1CCCCC1)S(C)(=O)=O, the viability is reported as 103%.
CCOCCCNC(=O)C1CCC(=O)N1CCc1ccccc1 (centres undefined) showed a viability of 98.3%.
In the case of OC(COc1ccc2ccccc2c1)CN1CCOCC1 (centres undefined), the viability is reported as 81.5%.
COc1ccccc1CN1C(=O)CCC1(C)C(=O)NC1CCCCCC1 (centres undefined) showed a viability of 98.1%.

Experiment: yeast transport mutant growth inhibition pilot in 384-well plates, post-Golgi transport modulator project (AID 636; in the data active means inhibition above about 31%)
Settings: absorbance 615 nm, about 18 h, stronger effect = higher value
In the case of CC1/C(=N/O)C(CN(C)C)C2CC1C2(C)C (centres undefined), the inhibition is reported as -3.38% (inactive).
In the case of O=C(Nc1cccc(F)c1)c1ccc2c(c1)OCO2, the inhibition is reported as -2.63% (inactive).
In the case of COc1ccccc1N=Cc1nc(-c2ccccc2)oc1OC(C)=O, the inhibition is reported as -4.61% (inactive).
For CC(=O)Nc1ccc(S(=O)(=O)NCc2cn3c(C)csc3n2)cc1, the inhibition was -8.31% (inactive).
In the case of O=C(c1ccccc1Br)N1CCN(c2ccccc2)CC1, the inhibition is reported as -8.22% (inactive).
For COc1cccc(OC)c1C(=O)Nc1ccc(CN2CCCCC2)cc1, the inhibition was -0.66% (inactive).
For O=C(Cn1nnc(-c2ccccc2)n1)Nc1ccccc1N1CCOCC1, the inhibition was -7.2% (inactive).
For CCCCSc1cc(C)nc2ncnn12, the inhibition was 5.71% (inactive).
For COCCn1c(C)cc(C(=O)COC(=O)CCN2C(=O)c3ccccc3C2=O)c1C, the inhibition was -5.33% (inactive).
For Cc1cc(=O)n(CC(C)C)c(O)c1C#N, the inhibition was 0.53% (inactive).
With Cc1nc2cc(Cl)ccc2n1CCO the inhibition was -9.86% (inactive).
In the case of CCCN1CCN(C(=O)Cn2c(=O)oc3cc(S(=O)(=O)NCc4ccccc4)ccc32)CC1, the inhibition is reported as -2.67% (inactive).
For COc1ccc2cc(C#N)c(SCC(=O)N3CCCC3)nc2c1, the inhibition was 0.95% (inactive).
For CCn1c(=O)cc(OCC(=O)NC2CCCCC2)c2ccccc21, the inhibition was -0.77% (inactive).
With CC(C(=O)Nc1ccccc1-c1ccccc1)N1CCN(C(=O)c2ccco2)CC1 (centres undefined) the inhibition was -6.18% (inactive).
For Cc1c(C(=O)NCc2cccnc2)sc2ncn(CC(=O)N3CCCCC3C)c(=O)c12 (centres undefined), the inhibition was -0.79% (inactive).
For O=C(c1cn(-c2ccccc2)nc1-c1cccs1)N1CCN(c2ccccn2)CC1, the inhibition was -3.29% (inactive).
For CCOc1ccc2[nH]c(=O)c(C(c3nnnn3Cc3ccco3)N3CCC(C)CC3)cc2c1 (centres undefined), the inhibition was -5.34% (inactive).
In the case of c1ccc(-c2nnc(-c3ccco3)n2-c2ccccc2)cc1, the inhibition is reported as -6.08% (inactive).
For N#Cc1ccccc1NC(=O)CSc1nnc(-c2ccccc2)n1-c1ccccc1, the inhibition was 1.49% (inactive).
With Cc1ccc(-n2cnnn2)c2cccnc12 the inhibition was -5.53% (inactive).
For Cc1ccc(-c2[nH]nc3c2C(c2ccc(OC(=O)N4CCOCC4)cc2)C(C#N)=C(N)O3)cc1 (centres undefined), the inhibition was -5.26% (inactive).
With CC(C)=CC(=O)N1CCCc2ccccc21 the inhibition was -4.53% (inactive).
With CCOC(=O)c1cc2n(n1)C(C(F)(F)C(F)(F)F)CC(C)N2 (centres undefined) the inhibition was -3.73% (inactive).
With c1ccc(-c2ccccc2OCCn2cncn2)cc1 the inhibition was -5.41% (inactive).
In the case of CC(C)Cn1c(N)c(C(=O)COC(=O)c2ccc3c(c2)OCCO3)c(=O)n(C)c1=O, the inhibition is reported as -4.46% (inactive).
For COc1ccc(Cn2c(CCCO)nc3ccccc32)cc1OC, the inhibition was -7.67% (inactive).
In the case of CN(C)C(=O)N1CCCC(C(=O)NCc2ccccc2)C1 (centres undefined), the inhibition is reported as 1.92% (inactive).
For O=C(CN1C(=O)c2cccc3cccc1c23)N1CCN(c2ccccc2)CC1, the inhibition was 1.49% (inactive).
For CC(C)(C)OC(=O)NCCc1nnc(SCC(=O)c2ccc(Cl)cc2)o1, the inhibition was -0.78% (inactive).
In the case of CCOC(=O)N1CCN(c2c(N3CCN(c4ccccc4OC)CC3)c(=O)c2=O)CC1, the inhibition is reported as -4% (inactive).
For Cn1c(=O)c2ncn(CC(=O)NCCOc3ccc(C(C)(C)C)cc3)c2n(C)c1=O, the inhibition was -5.45% (inactive).
For COc1ccc(-c2cc(C(=O)NCc3ccc(Cl)cc3)no2)cc1OC, the inhibition was -6.35% (inactive).
With CCOC(=O)c1ccc(NC(=O)CCNc2c(N3CCCC3)c(=O)c2=O)cc1 the inhibition was -2.5% (inactive).
With CCOC(=O)CSc1nnc(CCc2nc3ccccc3[nH]2)n1C the inhibition was -4.93% (inactive).
For CCOc1ccc(-c2nnn(CCC(=O)O)n2)cc1OC, the inhibition was -4.93% (inactive).
In the case of CCCCNC(=O)CN(C1CCCCC1)S(C)(=O)=O, the inhibition is reported as -4.47% (inactive).
In the case of CCOCCCNC(=O)C1CCC(=O)N1CCc1ccccc1 (centres undefined), the inhibition is reported as -3.42% (inactive).
In the case of OC(COc1ccc2ccccc2c1)CN1CCOCC1 (centres undefined), the inhibition is reported as 1.56% (inactive).
With COc1ccccc1CN1C(=O)CCC1(C)C(=O)NC1CCCCCC1 (centres undefined) the inhibition was -2.13% (inactive).

Experiment: growth suppression of yeast trafficking mutant, preliminary HTS, modulators of trafficking downstream of Golgi apparatus project, 1536-format plate, OD 615 nm (AID 637)
Settings: yeast transport mutant growth, absorbance 615 nm, 18 h; stronger effect = higher value
For CC1/C(=N/O)C(CN(C)C)C2CC1C2(C)C (centres undefined), the inhibition was -3.49% (inactive).
For O=C(Nc1cccc(F)c1)c1ccc2c(c1)OCO2, the inhibition was -3.44% (inactive).
In the case of COc1ccccc1N=Cc1nc(-c2ccccc2)oc1OC(C)=O, the inhibition is reported as -2.38% (inactive).
In the case of CC(=O)Nc1ccc(S(=O)(=O)NCc2cn3c(C)csc3n2)cc1, the inhibition is reported as -3.02% (inactive).
For O=C(c1ccccc1Br)N1CCN(c2ccccc2)CC1, the inhibition was -4.76% (inactive).
With COc1cccc(OC)c1C(=O)Nc1ccc(CN2CCCCC2)cc1 the inhibition was -2.06% (inactive).
With O=C(Cn1nnc(-c2ccccc2)n1)Nc1ccccc1N1CCOCC1 the inhibition was 0.66% (inactive).
With CCCCSc1cc(C)nc2ncnn12 the inhibition was -0.67% (inactive).
In the case of COCCn1c(C)cc(C(=O)COC(=O)CCN2C(=O)c3ccccc3C2=O)c1C, the inhibition is reported as 0.65% (inactive).
For Cc1cc(=O)n(CC(C)C)c(O)c1C#N, the inhibition was 5.08% (inactive).
With Cc1nc2cc(Cl)ccc2n1CCO the inhibition was 0.32% (inactive).
In the case of CCCN1CCN(C(=O)Cn2c(=O)oc3cc(S(=O)(=O)NCc4ccccc4)ccc32)CC1, the inhibition is reported as -0.98% (inactive).
With COc1ccc2cc(C#N)c(SCC(=O)N3CCCC3)nc2c1 the inhibition was -5.08% (inactive).
With CCn1c(=O)cc(OCC(=O)NC2CCCCC2)c2ccccc21 the inhibition was 0% (inactive).
For CC(C(=O)Nc1ccccc1-c1ccccc1)N1CCN(C(=O)c2ccco2)CC1 (centres undefined), the inhibition was 0.32% (inactive).
In the case of Cc1c(C(=O)NCc2cccnc2)sc2ncn(CC(=O)N3CCCCC3C)c(=O)c12 (centres undefined), the inhibition is reported as 1.61% (inactive).
For O=C(c1cn(-c2ccccc2)nc1-c1cccs1)N1CCN(c2ccccn2)CC1, the inhibition was -2.38% (inactive).
With CCOc1ccc2[nH]c(=O)c(C(c3nnnn3Cc3ccco3)N3CCC(C)CC3)cc2c1 (centres undefined) the inhibition was 3.02% (inactive).
For c1ccc(-c2nnc(-c3ccco3)n2-c2ccccc2)cc1, the inhibition was 3.61% (inactive).
With N#Cc1ccccc1NC(=O)CSc1nnc(-c2ccccc2)n1-c1ccccc1 the inhibition was -0.32% (inactive).
In the case of Cc1ccc(-n2cnnn2)c2cccnc12, the inhibition is reported as 4.83% (inactive).
In the case of Cc1ccc(-c2[nH]nc3c2C(c2ccc(OC(=O)N4CCOCC4)cc2)C(C#N)=C(N)O3)cc1 (centres undefined), the inhibition is reported as -11.4% (inactive).
In the case of CC(C)=CC(=O)N1CCCc2ccccc21, the inhibition is reported as -7.21% (inactive).
With CCOC(=O)c1cc2n(n1)C(C(F)(F)C(F)(F)F)CC(C)N2 (centres undefined) the inhibition was -0.32% (inactive).
In the case of c1ccc(-c2ccccc2OCCn2cncn2)cc1, the inhibition is reported as 0.98% (inactive).
With CC(C)Cn1c(N)c(C(=O)COC(=O)c2ccc3c(c2)OCCO3)c(=O)n(C)c1=O the inhibition was 0.16% (inactive).
In the case of COc1ccc(Cn2c(CCCO)nc3ccccc32)cc1OC, the inhibition is reported as -3.17% (inactive).
With CN(C)C(=O)N1CCCC(C(=O)NCc2ccccc2)C1 (centres undefined) the inhibition was 4.5% (inactive).
With O=C(CN1C(=O)c2cccc3cccc1c23)N1CCN(c2ccccc2)CC1 the inhibition was -1.5% (inactive).
With CC(C)(C)OC(=O)NCCc1nnc(SCC(=O)c2ccc(Cl)cc2)o1 the inhibition was -3.83% (inactive).
For CCOC(=O)N1CCN(c2c(N3CCN(c4ccccc4OC)CC3)c(=O)c2=O)CC1, the inhibition was -7.38% (inactive).
In the case of Cn1c(=O)c2ncn(CC(=O)NCCOc3ccc(C(C)(C)C)cc3)c2n(C)c1=O, the inhibition is reported as -6.03% (inactive).
In the case of COc1ccc(-c2cc(C(=O)NCc3ccc(Cl)cc3)no2)cc1OC, the inhibition is reported as -0.33% (inactive).
For CCOC(=O)c1ccc(NC(=O)CCNc2c(N3CCCC3)c(=O)c2=O)cc1, the inhibition was 0.18% (inactive).
With CCOC(=O)CSc1nnc(CCc2nc3ccccc3[nH]2)n1C the inhibition was -7.78% (inactive).
In the case of CCOc1ccc(-c2nnn(CCC(=O)O)n2)cc1OC, the inhibition is reported as -0.16% (inactive).
For CCCCNC(=O)CN(C1CCCCC1)S(C)(=O)=O, the inhibition was -0.16% (inactive).
In the case of CCOCCCNC(=O)C1CCC(=O)N1CCc1ccccc1 (centres undefined), the inhibition is reported as -5.32% (inactive).
With OC(COc1ccc2ccccc2c1)CN1CCOCC1 (centres undefined) the inhibition was 0.66% (inactive).
In the case of COc1ccccc1CN1C(=O)CCC1(C)C(=O)NC1CCCCCC1 (centres undefined), the inhibition is reported as 2.62% (inactive).
